Compound activity: PubChem, National Center for Advancing Translational Sciences (NCATS)
rTrxR1 inhibitor: rat TrxR1 inhibition; O89049; recombinant rTrxR1, NADPH fluorescence consumption, selenite substrate; Potency, µM (titrated, usually from 114 µM), inactives show at the highest dose activity change, negative = inhibition, most hits filed as inhibitors; 390,000 compounds, 1% hits; note: nearly all actives have a fitted effect of over 65% in size
Target sequence (O89049 whole entry, looked up): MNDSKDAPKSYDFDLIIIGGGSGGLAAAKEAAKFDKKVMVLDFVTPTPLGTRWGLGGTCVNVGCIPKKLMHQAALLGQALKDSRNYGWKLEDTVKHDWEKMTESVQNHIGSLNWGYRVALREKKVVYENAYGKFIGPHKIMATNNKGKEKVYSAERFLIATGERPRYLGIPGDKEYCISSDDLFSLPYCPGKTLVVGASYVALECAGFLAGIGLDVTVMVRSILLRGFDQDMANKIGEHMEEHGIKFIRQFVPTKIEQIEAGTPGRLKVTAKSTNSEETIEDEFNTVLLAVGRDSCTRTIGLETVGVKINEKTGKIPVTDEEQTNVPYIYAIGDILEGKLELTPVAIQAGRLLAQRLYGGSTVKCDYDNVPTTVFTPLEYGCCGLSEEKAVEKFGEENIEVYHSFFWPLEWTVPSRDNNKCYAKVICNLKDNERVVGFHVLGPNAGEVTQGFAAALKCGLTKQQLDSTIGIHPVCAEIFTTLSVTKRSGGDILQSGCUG
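Rat TrxR1 (90 nM in the dispensed reagent) was pre-reduced with 400 uM NADPH for 5 min at room temperature, then incubated with compound for 15 min. After 400 uM selenite was added, NADPH fluorescence (Ex 340/Em 450 nm) was followed for 8 min.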
GLS inhibitor: glutaminase GLS (human) inhibition; Potency, µM (series often up to 45.5 µM), for inactives: top-dose activity change, negative = inhibition, hits mostly inhibitors; O94925; 410,000 compounds, 0.21% hits; GLS enzymatic activity, qHTS titration; AID 624170
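Compounds were pin-transferred onto hKGA, after which L-glutamine (1 mM solution) and a detection mix of glutamate oxidase, HRP and Amplex Red were added. Initial and 30 min RT fluorescence reads were collected.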
TrxR1 substrate: is turned over as a substrate by rat TrxR1; O89049; purified TrxR1 substrate turnover, NADPH consumption readout; Potency, µM (top dose mostly 114 µM), inactives show at the top dose activity change, negative = substrate turnover; 390,000 compounds, 0.01% hits; note: nearly all actives have a fitted effect of over 50% in size
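Rat TrxR1, dispensed at 90 nM, was prereduced with 400 uM NADPH (final) for 5 min at ~22 deg C, then incubated with compound 15 min before 400 uM selenite. A first-read NADPH fluorescence drop versus no-compound background flagged substrates.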
GCN5L2 inh: blocks human GCN5L2 histone acetyltransferase | Q92830 | GCN5L2 HAT assay, ThioGlo1 CoA-SH fluorescence | Potency, µM (highest dose often 58.9 µM), for inactives: at the highest dose activity change, negative = inhibition, actives largely listed as inhibitors | 390,000 compounds, 0.21% hits | AID 504327
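Preincubate 20nM GCN5L2 with compound 15 min, RT → add 50uM ThioGlo1 + 75uM H3(1-25) + 70uM acetyl-CoA → read fluorescence 0 and 20 min. Primary qHTS; fluorescent artifacts likely.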
VDR inh: inhibitors of human vitamin D receptor | Potency, µM, for the others: max response, negative = inhibition, actives largely listed as inhibitors | AID 504847 | 400,000 compounds, 0.93% hits | VDR-SRC2-3 peptide fluorescence polarization, 2 h
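Signal is fluorescence polarization, reporting how far test compounds block the interaction of VDR with the SRC2-3 coregulator peptide after a 2 h room-temperature incubation.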
Sfp PPTase inh: blocks B. subtilis Sfp PPTase activity. Potency, µM, inactives show largest response in the series, negative = inhibition, hits mostly inhibitors. 310,000 compounds, 3.5% hits. Q9F4F7. Biochemical Sfp PPTase activity, qHTS. AID 1490;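 note: the enzyme is Sfp with the accession as filed and its product quenches rhodamine fluorescence; 0% = enzyme reaction without inhibitor and -100% = no enzyme wells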
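Sfp 15 nM + cpd, 15 min RT; start w/ rhodamine-CoA 5 uM, BHQ-2-YbbR 12.5 uM (final); 50 mM Hepes pH 7.6, 10 mM MgCl2, 0.01% NP-40, 0.01% BSA; read 525/598 nm at 0 and 30 min.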
* = called active by the depositor; ? = inconclusive; · = no result given; [ ] = another dose, or the depositor's remark. An excerpt weighted towards active compounds, which were near 3.8% of everything screened. Calls come from the whole dose curve; as a rule, active = well fitted curve in the direction sought with a large enough effect; inconclusive = small, poorly fitted or top-dose-only effect, or another doubt; inactive = no such curve, though single readings can be large; an effect the other way counts as inactive or inconclusive. Unless noted, % is set by controls: 0 for no effect and ±100 for the full control effect; potency is the fitted concentration of half-maximal effect.

SMILES	rTrxR1 inhibitor	GLS inhibitor	TrxR1 substrate	GCN5L2 inh	VDR inh	Sfp PPTase inh
Oc1ccc(N=Cc2ccc(O)c(O)c2)cc1	-26%	?	-12%	-11%	?	45µM*
COc1ccc(C(=O)c2c(C)c3ccccc3n2CC(O)CNC(C)C)cc1 (stereo not drawn)	1%	2%	-1%	-3%	-14%	32µM*
CCOC(=O)c1ccc(NC2=CC(=O)C(=O)c3ccccc32)cc1	9%	-4%	-7%	-3%	-30%	50µM*
CC(=NNC(=S)N1CCC1)c1ccccn1	7.1µM*	29%	-5%	·	-29%	·
CCCSS/C(CCO)=C(/C)N(C=O)Cc1cnc(C)nc1N	·	-5%	·	0%	25µM*	56µM*
Cc1cc(OCC(=O)c2ccc(Br)cc2)ccc1N1C(=O)CCC1=O	-5%[57.1 µM]	0%	-1%[57.1 µM]	-1%	-5%	-2%
O=C(O)c1ccc2c(c1)C(=O)N([C@H](Cc1ccc(O)c(O)c1)C(=O)O)C2=O	·	·	·	1%	·	79µM*
COCCNCCCOc1ccc(Br)cc1Cl	-1%	-4%	1%	1%	4%	6%
COc1ccc(CCNC(=O)CNC(=O)c2nn(-c3ccc(OC)c(OC)c3)c(=O)c3ccccc23)cc1OC	-1%[57.1 µM]	-5%	-1%[57.1 µM]	-2%	15%	28%
Cn1ncc(Cl)c1C(=O)Nc1cccc(Cl)c1	?	-11%	6%	-2%	?	20µM*
S=C(c1ccccc1)N1CCN(c2ccccc2)CC1	13%[57.1 µM]	-2%	11%[57.1 µM]	·	-12%	·
c1csc(CNc2cc(-c3ccoc3)ncn2)c1	·	·	·	-12%	20µM*	32µM*
c1ccc(COc2ccccc2CNC23CC4CC(CC(C4)C2)C3)cc1	14%	-6%	6%	19%	8%	56µM*
CCOC(=O)c1c(NC(C)=O)sc2c1CCC(C=NCCCN(CC)CC)=C2Sc1ccccc1	3.5µM*	7%	6%	·	?	·
O=C(CC(Nc1ccc(Cl)cc1Cl)C(=O)O)c1ccccc1 (stereo not drawn)	25µM*	28%	1%	-1%	79µM*	14µM*
COc1ccc(-c2cc(C(=O)N3CCCCCC3)c3ccccc3n2)c(OC)c1	6%	-2%	9%	-23%	-11%	40µM*
COc1ccc(NC(=O)c2c(F)cccc2F)cc1S(=O)(=O)Nc1ccc(Br)cc1	15%	-9%	44%	-9%	-7%	15%
Cc1ccc(C)c(CN2CCCNC2=O)c1	20%	-2%	-3%	-1%	1%	50µM*
COc1cc(NC(=S)NCc2ccco2)cc(OC)c1OC	-25%	15%	-4%	-10%	5%	-6%
CCC(=O)N1CCc2cc(Br)cc(S(=O)(=O)N3CCCC(C(=O)Nc4cc(C)ccc4OC)C3)c21 (stereo not drawn)	89µM*	-10%	0%	-11%	-13%	·
O=C(NC1CCCCC1)c1ccccc1NC(=S)NC(=O)C1CC1	-15%	10%	-9%	2%	-6%	19%
CCOC(=O)[C@]12CCCC=C1N(Cc1ccc3c(c1)OCO3)C(=O)[C@H](CC(=O)NCCCCc1ccccc1)C2	·	4%	·	·	·	·
COc1ccc(Nc2nc(-c3sc(N)nc3C)cs2)cc1	-27%	20%	-10%	-8%	-23%	18µM*
COC(=O)C(C)Sc1nc2c([nH]c3ccccc32)c(=O)n1C (stereo not drawn)	4%	2%	-3%	0%	3%	50µM*
C=CCn1c(-c2ccc(C)cc2)nc2ccccc21	1%	9%	-2%	-4%	1%	7%
SMILES	rTrxR1 inhibitor	GLS inhibitor	TrxR1 substrate	GCN5L2 inh	VDR inh	Sfp PPTase inh
Cc1ccc(CNc2ncc(-c3ccc4c(c3)OCO4)n2C)cc1	-15%	1%	-2%	-4%	-4%	-25%
CCCCOc1ccc(-c2csc(N)n2)cc1[N+](=O)[O-]	-2%[11.4 µM]	1%	-5%[11.4 µM]	-13%	-16%	40µM*
Cc1sc2nc(CN3CCCCC3)nc(Cl)c2c1C	32µM*	7%	2%	10%	-4%	-7%
O=c1/c(=C\c2ccc(O)cc2)sc2n1C(c1ccccc1)C(c1ccccc1)=NN=2 (stereo not drawn)	22%[57.1 µM]	-21%	18%[57.1 µM]	-19%	-6%	50µM*
C/C(=N/Nc1ccccc1C(=O)O)c1cccs1	-1%[57.1 µM]	13µM*	0%[57.1 µM]	-1%	-6%	17%
CC(=O)NC1C(=O)N(CCN2CCOCC2)c2ccc(Cl)cc21 (stereo not drawn)	-2%	?	0%	0%	?	?
CCCCCCC(=O)Nc1c(O)c2ccccc2[nH]c1=O	-20%	-7%	-3%	-5%	14%	50µM*
C/C(=C\C(=O)OCCCCCCCCC(=O)O)C[C@@H]1OC[C@H](C[C@@H]2O[C@H]2[C@@H](C)[C@H](C)O)[C@@H](O)[C@H]1O	-4%	11%	-1%	-18%	5%	25%
CC(C)(C)c1ccc(/C=N/NC(=O)C[n+]2ccccc2)cc1	9%	1%	-4%[57.1 µM]	-18%	19%	6%
